Here are results for nine compounds from PubChem BioAssay (NCI).

Common to all, as to assay: NCI-60 one-dose screen, 48 h (100 = growth as untreated, 0 = no growth, -100 = all killed)
Assay [1] has as its system HT29 colon. The following applies: 10 µM unless noted.
The test system of assay [2] is SNB-75 CNS. The following applies: 10 µM unless noted.
Assay [3] concerns SNB-19 CNS. The following applies: 10 µM unless noted.
The test system of assay [4] is U251 CNS. The following applies: 10 µM unless noted.
Assay [5] relates to PC-3 prostate. The following applies: 10 µM unless noted.
Assay [6] deals with UACC-62 melanoma. The following applies: 10 µM unless noted.
Assay [7] deals with LOX IMVI melanoma. The following applies: 10 µM unless noted.
The test system of assay [8] is SK-MEL-28 melanoma. The following applies: 10 µM.
For assay [9], the system named is SK-MEL-2 melanoma. The following applies: 10 µM unless noted.
Assay [10] has as its system SN12C renal. The following applies: 10 µM unless noted.
Assay [11] has as its system UO-31 renal. The following applies: 10 µM unless noted.
For assay [12], the system named is TK-10 renal. The following applies: 10 µM unless noted.
For assay [13], the system named is ACHN renal. The following applies: 10 µM unless noted.
The subject of assay [14] is CAKI-1 renal. The following applies: 10 µM unless noted.
Assay [15] relates to A498 renal. The following applies: 10 µM unless noted.
Assay [16] has as its system CCRF-CEM leukemia. The following applies: 10 µM unless noted.
The subject of assay [17] is MOLT-4 leukemia. The following applies: 10 µM unless noted.
For assay [18], the system named is SR leukemia. The following applies: 10 µM unless noted.
The subject of assay [19] is EKVX NSCLC. The following applies: 10 µM unless noted.
Assay [20] relates to SK-MEL-5 melanoma. The following applies: 10 µM unless noted.

This is part of a sample that, as a whole, favours compounds with a hit. Of some 83,000 tested, about 20% had one in any assay.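 Assay: single dose, 48 h. Readout: percent growth (0 = no net growth; negative = cell death). Active: <10.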 A number with no mark means an inactive call. Activity calls are given as the source filed them.

Turning to `O=NN(C(=O)NC1CCC(C(=O)O)CC1)C1CCC(C(=O)O)CC1` (configuration not stated), the growth is 108% in [1]; 84.1% in assay [2]; 100% in assay [3]; 104% in assay [4]; 98.6% in assay [5]; 108% in assay [6]. Further, the growth is 99.3% in assay [7]; 106% in assay [8]; 122% in [9]; 103% in [10]; 92.8% in assay [11]; 110% in assay [12]. The growth in [13] was 100%; in assay [14] it was 90.2%; in assay [15] it was 103%; in [16], 91.9%; in [17], 102%; in [18] it was 95%.
As to `Nc1ccn(C2O[C@H](CO)[C@@H](O)[C@H]2O)c(=O)n1` (some centres not stated), the growth was 106% in [1]; 76.9% in assay [2]; 101% in assay [3]; 48.9% in assay [4]; 85.6% in [5]; 95.9% in [6]. Further, the growth in [7] was 75.5%; in assay [8], 76.4%; in assay [9], 110%; in [10], 54.9%; in assay [11] it was 100%; in [12], 125%. Moreover, the growth is 91.3% in [14]; 106% in [15]; 29.2% in [16]; 57.1% in assay [17]; 2.99% (active) in [18].
On to `OC(c1ccccc1)c1nnc(SCc2ccccc2)n1Cc1ccccc1` (configuration not stated), for which the growth in [1] was 103%; in [2], 76.3%; in assay [3], 79.7%; in [4], 87.5%; in assay [5], 87.6%; in [6], 69.1%. In addition, the growth is 98.7% in [7]; 100% in [8]; 84.3% in assay [9]; 102% in assay [19]; 89.7% in [10]; 67.7% in [11]. Besides, the growth in [12] was 103%; in [14], 97%; in assay [15], 90.1%; in assay [16], 75.4%; in assay [17], 99.9%; in assay [18] it was 42.5%.
As for `COc1cc(C2C(C#N)=C(N)OC3=C2C(=O)c2ccccc2C3=O)cc(OC)c1O` (configuration not stated), the growth in assay [1] was 65.1%; in assay [2], 4.8% (active); in assay [3] it was 37.3%; in assay [4], 19.9%; in assay [5], 18.9%; in [6] it was 36.9%. In addition, the growth in assay [7] is 25.5%; in assay [8], 66.4%; in [9] it was 21.1%; in [19] it was 78.9%; in assay [10], 47.5%; in assay [11], 36%. Moreover, the growth is 70.1% in [12]; 41.2% in [13]; -8.45% (active) in [15]; 106% in assay [16]; 105% in assay [17]; 38.1% in [18].
Turning to `COc1ccc(CCN2C(=O)CCSC2=S)cc1`, the growth in [1] is 18%; in assay [2], 54.1%; in [3], 84%; in assay [4] it was 92.2%; in assay [20], 94.1%; in [6], 77.1%. The growth in [7] was 8% (active); in [8], 77.7%; in [9], 85.4%; in [19], 101%; in [10], 46.4%; in assay [11], 59.9%. Further, the growth is 39.1% in [12]; 42.3% in [13]; 44.8% in [14]; 82.9% in assay [15]; 30% in assay [16]; 64.1% in assay [17]. The growth in assay [18] is 18.1%.
Take `O=S1(=O)N(Cc2ccccc2)[C@@H](Cc2ccccc2)[C@H](O)[C@H](O)[C@H](Cc2ccccc2)N1Cc1ccccc1`: the growth is 6.95% (active) in [1]; 13.3% in [2]; 17% in [3]; 4.33% (active) in [4]; 4.89% (active) in [5]; 5.81% (active) in [6]. For the same compound, the growth was -11.3% (active) in assay [7]; -5.68% (active) in [9]; -1.3% (active) in [19]; 5.15% (active) in assay [10]; 0% (active) in [11]; 60.4% in [12]. Also, the growth in assay [13] was -7.05% (active); in [14], -19.1% (active); in assay [15], 18.5%; in assay [16], 7.73% (active); in [18], 4.45% (active).
For the compound `c1ccc(-c2ccc(-c3nc4ccccc4[nH]3)cc2)cc1`, the growth is 52.9% in assay [1]; 55.4% in [2]; 106% in assay [3]; 90.6% in assay [4]; 76.8% in assay [5]; 103% in [6]. Moreover, the growth was 84.1% in [7]; 93.2% in [8]; 101% in assay [9]; 92.9% in assay [10]; 67.4% in assay [11]; 84.7% in [12]. For the same compound, the growth was 90.7% in assay [13]; 93.6% in assay [14]; 88.6% in assay [15]; 56.9% in [17]; 58.8% in assay [18].
For `Cn1nc(C(F)(F)F)c(-c2ccc(Cl)c(C(F)(F)F)c2)c1-c1ccc(OCc2ccc(Cl)cc2)cc1O`, the growth is 20.4% in assay [1]; 47.7% in assay [2]; 19.2% in assay [3]; 0.822% (active) in assay [4]; 3.78% (active) in assay [5]; 19.7% in [6]. Further, the growth in [7] is 5.24% (active); in assay [8], 31.2%; in assay [9], 1.95% (active); in [19], 12.8%; in [10], 6.24% (active); in assay [11], -6.34% (active). For the same compound, the growth in [12] was 0.361% (active); in assay [14], 19.8%; in assay [15] it was 5.29% (active); in assay [16], 9.89% (active); in [18] it was 25.1%.
For `O=C(Nc1ccc(I)cc1F)c1cc(F)ccc1O`, the growth in assay [1] was 25.6%; in assay [2], -20.7% (active); in assay [3] it was 16.8%; in assay [4], -16.8% (active); in assay [5], 3.39% (active); in [6] it was -21.9% (active). In addition, the growth is 0.316% (active) in assay [7]; -5.23% (active) in assay [8]; -35.8% (active) in [9]; 5.82% (active) in [19]; 0.104% (active) in assay [10]; 6.41% (active) in [11]. Further, the growth in assay [12] was -0.353% (active); in [15], -58.9% (active); in assay [16], 6.38% (active); in assay [17], -16.4% (active).
